# The list is not random: actives were taken first. Their share in the collection is about 9.6%.
# DAT uptake mod: changed hDAT dopamine uptake under cocaine IC80, either direction, primary screen, cocaine antagonist project, cell-based, LLC-PK1 hDAT, [14C]-dopamine uptake, MLSMR; Sodium-dependent dopamine transporter (Homo sapiens), Q01959; LLC-PK1 hDAT cells, [14C]-dopamine uptake with cocaine IC80; actives deviate in either direction; B-score at 10 µM; 110,000 compounds, 1.3% hits; AID 449768, 2010;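 active means Z score or B-score, a plate-position-corrected score, falls beyond the plate's 99.7% confidence bounds, in either direction; inactive means both scores lie inside the 99.7% bounds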;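 further: scored against the spread of the other compound wells on the same plate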
# Cav3 T inh: Cav3.2 calcium influx blockers – cell-based, Fluo-4 calcium fluorescence, FDSS, MLSMR library, primary screen. B-score at 10 µM. 100,000 compounds, 4% hits. Cav3.2-expressing cells; active compounds read low. AID 449739, 2010. Voltage-dependent T-type calcium channel subunit alpha-1H (Homo sapiens), O95180;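 active means single-dose well whose peak fluorescence ratio is a statistical outlier from its plate by either plate-standardised score or position-corrected B-score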
# PLAP activator: PLAP enzyme activators, biochemical, luminescence, HTS; purified PLAP enzyme, luminescent substrate read-out; active compounds read high; activation fold at 20 µM; 96,000 compounds, 1.2% hits; in the data active means activation fold above about 2
# PostGolgi ctrl: growth inhibition of yeast control strain, primary screen, counter-screen for post-Golgi transport modulator project; efflux-deficient yeast background strain, growth absorbance A615, 16 h; inhibition, % at 10 µM; 98,000 compounds, 5% hits; AID 738, 2007
# PostGolgi yeast: phenotypic screen on post-Golgi transport, primary screen | post-Golgi transport phenotypic cell assay | inhibition, % at 10 µM | 98,000 compounds, 0.9% hits;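 further: yeast cells grown in 1536-well plates; yeast grown about 18 h at 30C before absorbance read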
# An asterisk follows results filed as active; x = not tested or not shown. Unless noted, no stated cut-off is given here; in the data, active means inhibition above about 30%; inactive means the rest.
SMILES,DAT uptake mod,Cav3 T inh,PLAP activator,PostGolgi ctrl,PostGolgi yeast
CC(C)(C)c1ccc(OCC(=O)Nc2ccc(-c3nc4cccnc4o3)cc2)cc1,-0.115,1.05,2*,-5.9,-9.2
Cc1cc(NC(=O)c2ccc(NC(=O)C(C)Oc3ccccc3)cc2)no1 (stereo not given),0.659,-0.0438,x,-13.3,-2.0
COc1ccccc1NC(=O)NS(=O)(=O)c1ccc(C)cc1,0.222,-0.288,0.8,-1.1,-6.3
CCn1c2ccccc2c2nnc(SCCCn3c(=O)[nH]c4ccccc43)nc21,0.42,-1.07,1.4,18.7,-7.4
CC(C)(C)OC(=O)N1CCC[C@H]1c1nnc(SCc2ccc(Cl)cc2Cl)o1,-2.14*,-5.78*,1.5,14.7,17.8
CCOC(=O)C1=C(C)NC(C)=C(C(=O)OCC)C1c1cc2ccc(C)cc2[nH]c1=O,0.508,-5.06*,1.5,9.5,12.4
COc1cccc(OC)c1C(=O)N1CCN(S(=O)(=O)c2ccc(C)cc2)CC1,0.61,0.712,1.3,3.5,-2.2
Clc1ccc(CN(CC2CCCO2)C(c2cccs2)c2nnnn2C2CCCC2)cc1 (stereo not given),0.397,-8.09*,1.1,7.9,-0.5
CCn1cnc2c1c(=O)n(Cc1nnc3n1-c1ccccc1SC3)c(=O)n2Cc1ccccc1,1.13,1.4,1.5,-0.5,2.3
CCOC(=O)N1CCC(NC(=O)CSCc2nc(-c3sccc3C)oc2C)CC1,2.77*,-0.456,1.5,14.8,19.7
CCC(C)N(C(=O)CSc1nc(-c2ccccc2)cs1)C1CCS(=O)(=O)C1 (stereo not given),1.18,-0.841,1.4,-1.6,-3.7
CCOc1ccc(NC2c3ccccc3C(=O)N2Cc2ccc3c(c2)OCO3)cc1 (stereo not given),0.862,-3.11,1.3,31.1*,-3.3
Cc1sc2nc(SCC(=O)NCc3ccco3)n(Cc3ccccc3)c(=O)c2c1C,-0.0963,0.672,1,16.5,-2.1
O=C(Nc1ncnc2sc3c(c12)CCCCC3)c1ccccc1,0.00538,-2.9,1,33.0*,48.5*
O=C(c1ccco1)N(CCC(c1ccccc1)c1ccco1)Cc1ccco1 (stereo not given),-0.613,-11.9*,1.5,19.1,-5.4
COc1ccc(-c2nnc(SCC(=O)N3c4ccccc4Sc4ccccc43)o2)cc1,1.25,-5.58*,x,x,x
O=C(N/N=C/c1ccc(-c2ccc(S(=O)(=O)Nc3ncccn3)cc2)o1)c1cc2ccccc2cc1O,x,x,1.9,10.5,-1.7
CC(CC1C(C#N)=C(N)SC(N)=C1C#N)c1ccccc1 (stereo not given),0.394,x,1.4,3.2,0.6
CN(CCO)C(=O)c1cccc2c1-c1ccccc1C2=O,-0.0102,0.0177,0.9,-9.3,-8.3
CCn1cc(C(=O)NCCCN2CCC(C)CC2)c(=O)c2cc(S(=O)(=O)N3CCCC3)ccc21,-0.684,0.668,1.7,-5.1,7.1
O=C(NCC(=O)N(c1cccnc1)C(C(=O)NCc1ccco1)c1ccccc1)c1ccco1 (stereo not given),0.128,x,1.3,-0.1,39.2*
CCc1cc2c(N3CCN(c4ccccc4)CC3)ncnc2s1,1.22,-3.55,0.9,48.3*,-1.9
COn1c(SC2CCCCC2)nc2ccccc2c1=O,-1.17,-1.73,1.5,15.5,2.9
CN=C1SC(CC(=O)Nc2ccccc2F)C(=O)N1C (stereo not given),1.38,1.17,1.2,-1.8,-5.9
CN(C)/C=C(\C#N)c1nc2ccccc2[nH]1,-0.246,0.952,0.8,5.1,11.4
SMILES,DAT uptake mod,Cav3 T inh,PLAP activator,PostGolgi ctrl,PostGolgi yeast
O=[N+]([O-])c1ccc(NC(=S)NCCc2ccc(Cl)cc2)cc1,-0.299,-0.316,0.8,92.2*,106.0*
CCCn1c(N)c(C(c2ccc(C(=O)OC)cc2)N2CCN(c3ccccc3)CC2)c(=O)[nH]c1=O (stereo not given),0.0648,-2.59,1.8,-3.3,-22.6
c1ccc(-c2csc3ncn4nnnc4c23)cc1,0.797,0.112,1.1,-2.9,-5.8
CC(=O)n1cc([C@@H]2C=C(C(=O)N3CCOCC3)O[C@H](OCCCCO)C2)c2ccccc21,1.15,0.0716,x,x,x
O=C(C1=C[C@H](c2coc3ccccc3c2=O)C[C@H](OCCCCO)O1)N1CCN(Cc2ccc3c(c2)OCO3)CC1,0.277,0.173,x,x,x
COc1cc(/C=C/C(=O)CC(=O)/C=C/c2ccc(O)c(OC)c2)ccc1O,-0.24,-4.21*,x,x,x
Cc1c(NC(=O)c2ccc3ncccc3c2)c(=O)n(-c2ccccc2)n1C,-0.282,0.105,1,-1.2,3.5
